Compounds with a hit are over-represented: about 4.6% of the library has one in this group of screens.
CF NFkB inh = blocks PAF-induced NF-kB reporter in cystic fibrosis cells; KKLEB NF-kB-GFP reporter, GFP fluorescence overnight; inhibition, % at 5 µM; hit rate 0.86% among 360,000; AID 588850;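 active = at least 50% inhibition at 5 µM, scaled per plate between neutral and stimulator controls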;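 note: PAF is a Pseudomonas aeruginosa culture filtrate used as stimulus; plate controls were PAF-stimulated DMSO wells for no effect and unstimulated DMSO wells for full effect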
Mdm2 MdmX PPI = disrupts the human Mdm2-MdmX interaction. inhibition, % at 8 µM. O15151+Q00987. hit rate 3% among 330,000. SaOS-2 split-luciferase Mdm2/MdmX complementation, luminescence;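 active = inhibition of at least 50% at 8 µM in the primary screen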
ABHD5-PLIN5 inh = ABHD5-PLIN5 protein interaction inhibition. Q00G26+Q8WTS1. Split G. princeps luciferase complementation, luminescence, 4 h. inhibition, % at 4 µM. hit rate 0.78% among 360,000;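 active = inhibition above the mean inhibition across every tested compound plus 3 SD, cut at about 22% in these data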;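 note: 0% = DMSO only wells and the 100% control is not disclosed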
HIF-2a block = blocks HIF-2a reporter activity; 786-0 RCC cells HIF-2a reporter, luciferase luminescence, overnight; inhibition, % at 18.8 µM; hit rate 0.72% among 360,000; AID 624352;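 active = inhibition of the luminescence signal of 40% or more relative to plate controls, in a single-dose primary screen at 18.75 µM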
Peg3 promoter = reduces Peg3 promoter-driven luciferase expression in HeLa | HeLa PEG-Prom luciferase reporter, luminescence, overnight | inhibition, % at 20 µM | hit rate 1.7% among 360,000;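 active = inhibition of at least 50% at 20 µM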
KKLEB tox = counter-screen for CF NF-kB inhibitors: cytotoxicity | KKLEB CF airway cells viability, ATPlite luminescence, overnight; stronger effect = lower value; cells stimulated with P. aeruginosa culture filtrate | hit rate 0.36% among 360,000 | AID 602141 | activity change (cytotoxicity), % at 5 µM;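 active = corrected activity change at or below -50% at 5 µM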
Mdm2 MdmX conf = human Mdm2/MdmX binding inhibition, confirmed | inhibition, % at 8 µM | hit rate 55% among 10,000 | luminescent assay | AID 489028 | shares compounds with Mdm2 MdmX PPI; in the data active = inhibition above about 40%
FLuc counter = counter-screen for Mdm2/MdmX inhibitors: full-length luciferase; shares compounds with Mdm2 MdmX PPI; SaOS-2 full-length luciferase counterscreen, luminescence; inhibition, % at 8 µM; hit rate 77% among 6,200;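 active = mean inhibition at 8 µM reaching about 37%, which flags the compound as non-specific, limit read from the data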;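 note: p53-null SaOS-2 cells with luciferase driven by a doxycycline-inducible promoter; compound on cells about two nights before reading with doxycycline added after day one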
* hit, by the source's call.

What do the screens show for `Cc1cccc(OCC(=O)Nc2ccc(N3CCN(S(C)(=O)=O)CC3)cc2)c1C`?
CF NFkB inh: 3; Mdm2 MdmX PPI: 96*; ABHD5-PLIN5 inh: 2; HIF-2a block: 10; Peg3 promoter: 22; KKLEB tox: -12; Mdm2 MdmX conf: 25

How did Cc1ccc(-c2nn3c(C)nnc3s2)cc1NC(=O)c1ccc(-c2ccc(Cl)cc2Cl)o1 do in these assays?
CF NFkB inh: 16; Mdm2 MdmX PPI: 80*; ABHD5-PLIN5 inh: 10; HIF-2a block: -1; Peg3 promoter: 103*; KKLEB tox: -32; Mdm2 MdmX conf: 25

Results for COc1ccc(COC(=O)c2cc([N+](=O)[O-])ccc2N2CCOCC2)cc1F ?
CF NFkB inh: 55*; Mdm2 MdmX PPI: 72*; ABHD5-PLIN5 inh: 1; HIF-2a block: 29; Peg3 promoter: -5; KKLEB tox: -23; Mdm2 MdmX conf: 78*; FLuc counter: 125*

How did CSc1nccc(-c2nn(-c3ccc(C)cc3)ccc2=O)n1 do in these assays?
CF NFkB inh: 13; Mdm2 MdmX PPI: 51*; ABHD5-PLIN5 inh: -3; HIF-2a block: 9; Peg3 promoter: 22; KKLEB tox: -10; Mdm2 MdmX conf: 73*; FLuc counter: 59*

What do the screens show for `CCOC(=O)C1=CCN(S(=O)(=O)c2ccc(C)cc2)C1c1ccc(C(C)C)cc1` (configuration not stated)?
CF NFkB inh: 14; ABHD5-PLIN5 inh: -14; HIF-2a block: -17; Peg3 promoter: 26; KKLEB tox: -7

Results for CC1C(=O)C(C)(C)C(=O)OC1c1ccccc1 (configuration not stated) ?
CF NFkB inh: -11; Mdm2 MdmX PPI: 2; ABHD5-PLIN5 inh: 3; HIF-2a block: 10; Peg3 promoter: 13; KKLEB tox: 0

What do the screens show for `O=C(Nc1nc2ccc(S(=O)(=O)N3CCCC3)cc2s1)C1CCCCC1`?
CF NFkB inh: 31; Mdm2 MdmX PPI: 66*; ABHD5-PLIN5 inh: -16; HIF-2a block: 20; Peg3 promoter: 26; KKLEB tox: -7; Mdm2 MdmX conf: 57*; FLuc counter: 70*

Results for CC(c1ccccc1)N1C(=O)c2ccc(C(=O)Nc3ccccc3C(=O)O)cc2C1=O (configuration not stated) ?
CF NFkB inh: 15; Mdm2 MdmX PPI: 16; ABHD5-PLIN5 inh: 1; HIF-2a block: -46; Peg3 promoter: 11; KKLEB tox: -28

What do the screens show for `CC1COc2ccccc2N1S(=O)(=O)c1ccc(Cl)cc1` (configuration not stated)?
CF NFkB inh: 17; Mdm2 MdmX PPI: 6; ABHD5-PLIN5 inh: -6; HIF-2a block: 19; Peg3 promoter: 40; KKLEB tox: -9

Results for Cc1cc(C(=O)N/N=C\c2cc(C(C)(C)C)ccc2O)n[nH]1 ?
CF NFkB inh: 13; Mdm2 MdmX PPI: 65*; ABHD5-PLIN5 inh: -6; HIF-2a block: -72; Peg3 promoter: 33; KKLEB tox: -10; Mdm2 MdmX conf: 60*; FLuc counter: 41*

How did CCc1cccc(NC(=O)c2cc(S(=O)(=O)N(C)C)ccc2N2CCCC2)c1 do in these assays?
CF NFkB inh: 1; Mdm2 MdmX PPI: 52*; ABHD5-PLIN5 inh: -2; HIF-2a block: 14; Peg3 promoter: 22; KKLEB tox: -8; Mdm2 MdmX conf: 50*; FLuc counter: 51*

What do the screens show for `CCn1c(SCC(=O)Nc2cccc(NC(C)=O)c2)nnc1-c1ccco1`?
CF NFkB inh: -2; Mdm2 MdmX PPI: 10; ABHD5-PLIN5 inh: -2; HIF-2a block: 1; Peg3 promoter: 4; KKLEB tox: 4

Results for O=c1cc(CN2CCN(c3cccc(Cl)c3)CC2)c2cc(O)c(-c3ccccc3)cc2o1 ?
CF NFkB inh: -16; Mdm2 MdmX PPI: 41; ABHD5-PLIN5 inh: 5; HIF-2a block: 6; Peg3 promoter: 3; KKLEB tox: -8

What do the screens show for `Cc1ccc(-c2cc(C(=O)N/N=C/c3ccccc3O)n[nH]2)o1`?
CF NFkB inh: 2; Mdm2 MdmX PPI: 53*; ABHD5-PLIN5 inh: 11; HIF-2a block: -141; Peg3 promoter: -50; KKLEB tox: -3; Mdm2 MdmX conf: 53*; FLuc counter: 47*

How did COc1ccccc1OCC(=O)N/N=C/c1c(O)ccc2ccccc12 do in these assays?
CF NFkB inh: -6; Mdm2 MdmX PPI: 82*; ABHD5-PLIN5 inh: 8; HIF-2a block: 3; Peg3 promoter: 63*; KKLEB tox: -12; Mdm2 MdmX conf: 78*; FLuc counter: 28

Compound activity as filed in PubChem.
